The values that follow come from PubChem BioAssay AID1259374 (The Scripps Research Institute Molecular Screening Center, 2018).

“And” between values parts separate entries of the source, which are not always exact repeats. Identical values can stand only once. The campaign covered roughly 650,000 compounds. About 5,900 (0.91%) were called active. This is one part of a sample in which actives are shown more often than they occur. A number with no mark means an inactive call. No stated cut-off is given here; in the data, active means inhibition above about 50%; inactive means the rest.

For this test, the target named is Microphthalmia-associated transcription factor (Homo sapiens) (UniProt O75030). As to the kind of experiment: MITF inhibitors, primary screen, biochemical, AlphaScreen, human (AID 1259374).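 Further: 0% = vehicle wells with protein.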 The note with it: AlphaScreen MITF homodimerization, bead proximity signal; at 2.6 µM; active compounds read high. For orientation: Bead proximity is the source of the signal in Alpha formats.
Microphthalmia-associated transcription factor (Homo sapiens), sequence (O75030 whole entry, looked up): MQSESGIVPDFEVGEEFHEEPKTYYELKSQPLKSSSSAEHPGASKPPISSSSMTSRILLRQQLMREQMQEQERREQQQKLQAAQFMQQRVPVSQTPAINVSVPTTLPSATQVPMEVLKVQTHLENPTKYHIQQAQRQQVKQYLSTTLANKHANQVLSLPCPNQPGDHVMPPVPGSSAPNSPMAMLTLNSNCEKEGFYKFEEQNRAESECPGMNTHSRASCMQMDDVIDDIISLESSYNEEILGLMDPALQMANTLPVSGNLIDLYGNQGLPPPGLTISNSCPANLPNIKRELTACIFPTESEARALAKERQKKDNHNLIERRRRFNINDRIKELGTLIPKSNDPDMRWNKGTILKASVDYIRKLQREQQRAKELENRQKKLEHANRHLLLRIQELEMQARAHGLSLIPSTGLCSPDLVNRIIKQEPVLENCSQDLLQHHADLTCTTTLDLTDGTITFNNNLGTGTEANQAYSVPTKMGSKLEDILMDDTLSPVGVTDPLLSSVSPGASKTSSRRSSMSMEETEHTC
As for `Cc1ccc(OCC(=O)N2CCC(C(=O)O)CC2)cc1C`, the inhibition was 6.47%. With `CCOc1cc(CN2CCC(n3nccc3NC(=O)C(C)(C)C)CC2)ccc1OC`, the inhibition was -3.52%.

Consider `N#Cc1c(/N=C/c2ccccc2OCC(=O)O)sc2c1CCCC2`, for which the inhibition was 2%.

For `CCOC(=O)C1CCN(Cc2ccccc2F)CC1`, the inhibition is 26.1%. With `Cc1cccc(OCCN2CCNCC2)c1C`, the inhibition is 73.1% (active).

As to `COc1ccc(O)c(/C=N/NC(=O)c2ccc(NC(C)=O)cc2)c1`, the inhibition is 17.1%. For the compound `COc1cc(CN(CCCN(C)C)CCCN(C)C)cc(OC)c1`, the inhibition was 45.5%. In the case of `COc1ccc2c(c1)CC(C(=O)Nc1ccc(-c3cn[nH]c3)cc1OCC(N)=O)CO2` (stereo not given), the inhibition is 52.7% (active). Turning to `O=S(=O)(NCc1cccnc1)c1ccc(-n2cnnn2)cc1`, the inhibition was -8.13%. Regarding `Cc1ccc(C(C)C)c(OCC#CCN2CCNCC2)c1`, the inhibition was 77.2% (active). For `COc1ccc(-c2cc(C(=O)OCC(=O)/C(C#N)=C(\C)N)c3ccccc3n2)cc1`, the inhibition was 7.78%. With `Cc1nc(C(C)N(C)C(=O)Cn2cc(NC(=O)CCOc3ccccc3)cn2)c(C)s1` (stereo not given), the inhibition is -7.45%. In the case of `Oc1c(C(c2ccccc2Cl)N2CCOCC2)sc2nc(-c3ccco3)nn12` (stereo not given), the inhibition is 11.9%.

On to `c1cncc(CCNc2ccc3ncc(-c4cc5ccccc5o4)n3n2)c1`, for which the inhibition is 54.6% (active). For `CC(=O)c1cccc(N2C(=O)c3ccc([N+](=O)[O-])cc3C2=O)c1` the value was 4.17%; for `COc1ccc(NC(=O)C2CC(=O)N(c3ccc(Oc4ccccc4)cc3)C2)cc1` (stereo not given), 12.4%. Take `COc1cccc(N2CCN(Cc3cccs3)CC2)c1`: the inhibition is 42.8%. In the case of `Cc1[nH]c2ccccc2c1CN1CCN(Cc2ccc3c(c2)OCO3)CC1`, the inhibition was 38.3%.

As to `O=C(c1cccs1)N1CCC(N2CCN(Cc3ccccc3)CC2)CC1`, the inhibition was 76.7% (active). On to `O=C(CC(Nc1ccc2ccccc2c1)c1cccnc1)c1ccccc1` (stereo not given), for which the inhibition was 1.3%. For `OCC1CCN(C2CCCN(Cc3cccc(-c4ccco4)c3)C2)CC1` (stereo not given) the value was 3.07%. With `CCN(CC)CCN1COc2c(cc(Cl)c3cccnc23)C1`, the inhibition was 102% (active). For `COC(=O)c1ccccc1S(=O)(=O)C1CCN(Cc2cccnc2)CC1` the value was 13.1%. With `COc1cc(CN2CCN(Cc3ccc(OC)c(OC)c3)CC2)cc(OC)c1`, the inhibition is 71.4% (active). Turning to `O=C(OCCN1CCOCC1)C1(c2ccccc2)CCCCC1`, the inhibition was 3.29% and -3.71%. As for `O=C(Cc1csc(Nc2ccc(Cl)cn2)n1)NCc1ccccc1Cl`, the inhibition was 13.2%. On to `Cc1cccc(OCCOCCN2CCC(C)CC2)c1C`, for which the inhibition was 24.9%. Turning to `COC(=O)c1ccc(N2CCOCC2)c([N+](=O)[O-])c1`, the inhibition is 10.3%. The figure for `COc1ccccc1NC1=C/C(=N/S(=O)(=O)c2ccc(F)cc2)c2ccccc2C1=O` is 67.4% (active); for `O=C(CNCCC1=CCCCC1)Nc1ccc(N2CCCC2)cc1` it is 10.5%; for `CCOc1ccc(-c2ccc(SCC(=O)Nc3cc(C)on3)nn2)cc1` it is 4.05%. Take `CCC(C)C(=O)NCc1nnc2n1CCN(Cc1cccnc1)CC2` (stereo not given): the inhibition was 0.14%. For `COc1cc(C(=O)NC(c2ccccc2Cl)c2cc([N+](=O)[O-])c3cccnc3c2O)cc(OC)c1OC` (stereo not given) the value was 24.9%; for `COC(=O)c1cccc(NC(=O)c2ccccc2NS(=O)(=O)c2ccc(C)cc2)c1C`, -6.07%; for `O=C(Cn1c(=O)n(Cc2ccc3c(c2)OCO3)c(=O)c2ncccc21)N1CCc2ccccc21`, 3.95%. For `COc1cc(OC)c(OC)cc1CN1CCN(c2ccccc2F)CC1`, the inhibition was 24.1%. For `Cc1nnc2n1NC(c1ccc(F)cc1)C(C(=O)Nc1ccccc1C(F)(F)F)S2` (stereo not given), the inhibition is -7.82%. In the case of `Cc1cc(-c2cnc(N3CCCCC3)nc2C2CCNCC2)on1`, the inhibition is -11%. As to `COc1cc(CNCc2ccc3c(c2)OCO3)c([N+](=O)[O-])cc1OC`, the inhibition was 6.83%. For the compound `CC(C)(C)c1ccc(OCCCCNCCO)cc1`, the inhibition is -8.77%. The figure for `COc1ccc2c(c1)CC(C(=O)Nc1ccc(-c3cn[nH]c3)cc1C(=O)NCc1ccccc1)CO2` (stereo not given) is 24.1%; for `CSc1cccc(NC(=O)C2C3C=CC4(O3)C2C(=O)N(C2CCCC(C)C2C)C4C(=O)NC2CCCCC2)c1` (stereo not given) it is -2.61%; for `O=C(c1cccs1)N1CCN(S(=O)(=O)c2ccc(Cl)cc2)CC1` it is -0.92%.

In the case of `O=C(Nc1cccc(NC(=O)c2ccc(S(=O)(=O)N3CCOCC3)cc2)c1)c1ccc(S(=O)(=O)N2CCOCC2)cc1`, the inhibition was -11.6%. Turning to `COc1ccc2c(c1)CC(C(=O)Nc1ccc(-c3cn[nH]c3)cc1O[C@H]1CCOC1)CO2` (stereo not given in full), the inhibition is 16.3%. Turning to `COc1ccc(NC(=O)Cn2nnc(C(=O)Nc3cc(Cl)ccc3OC)c2N)cc1`, the inhibition was -3.11%.

In the case of `COCC(=O)Nc1ccc2nc(C)n(-c3ccc(F)cc3)c(=O)c2c1`, the inhibition is -0.07%. As for `C[C@@H](OCc1ccccc1)[C@@H]1NC(=O)[C@H]2CN(Cc3ccc4ncccc4c3)CCN2C1=O`, the inhibition was 15.9%. Regarding `CC(CC(=O)N(CC(N)=O)C(C)C)c1ccccc1` (stereo not given), the inhibition is -5.95%. As to `CNC(=O)NC(=O)CSc1ncnc2sc(-c3ccccc3)cc12`, the inhibition is 9.51%. Consider `O=C(NCCO)/C(=C/c1ccco1)NC(=O)c1ccccc1`, for which the inhibition was 13.5%. For `Cc1cc(NC(=O)/C=C/C(=O)N(CC(=O)NC2CCCC2)c2ccc(F)cc2)no1` the value was 75% (active); for `COc1ccc(-c2nc(C(=O)NC3CCN(Cc4ccccc4)CC3)cs2)cc1`, 9.55%; for `O=C(NCc1ccco1)c1ccc2c(c1)C(=O)N(Cc1cccnc1)C2=O`, -3.01%. The figure for `CC1=CCC(C(=O)O)(C(=O)N/N=C/C2=C(O)CC(C)(C)CC2=O)CC1c1ccccc1` (stereo not given) is 45.2%; for `Cc1ccc(-c2nc(C#N)c(NCCCn3ccnc3)o2)cc1` it is -5.46%; for `O=C(Nc1cccs1)N1CCC(Cn2c(COc3ccccc3)nc3ccccc32)CC1` it is 12.3%.

In the case of `COc1cc(OC)c(OC)cc1CN1CCN(Cc2ccc(F)cc2)CC1`, the inhibition is 64% (active).

As for `CCCn1c(SCC(=O)NC2CCCCC2C)nnc1-c1cccnc1` (stereo not given), the inhibition was 0.55%. Take `N#CC1=C(N)Oc2n[nH]c(-c3ccccc3)c2C1c1cc(Cl)cc(Cl)c1OC(=O)N1CCOCC1` (stereo not given): the inhibition was 1.7%.

In general, inhibition refers to the drop in the measured response relative to a control, in per cent.
